Compounds with a hit are over-represented: about 3.7% of the library has one in this group of screens.
Tau ThT inhib: tau fibrillization inhibition (ThT binding); recombinant tau K18 P301L, heparin-induced fibrillization, ThT fluorescence; AID 1460; 270,000 tested, 2.1% active; Potency, µM (highest dose often 57.4 µM), without a hit: at the top dose activity, negative = inhibition, actives largely listed as inhibitors; note: % is set by controls: 0 for no effect and ±100 for the full control effect; nearly all actives have a fitted effect of over 55% in size
Target sequence (P10636 561-689 P618L limits assumed): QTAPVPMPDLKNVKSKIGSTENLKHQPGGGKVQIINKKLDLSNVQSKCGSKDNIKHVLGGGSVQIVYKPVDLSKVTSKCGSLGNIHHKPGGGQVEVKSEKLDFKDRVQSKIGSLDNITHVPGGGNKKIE
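Recombinant human tau K18 fragment […] carrying P301L, 15 uM unlabeled plus 0.24 uM Alexa 594-labeled, was fibrillized with 20 uM heparin in 100 mM sodium acetate pH 7 for 6 hr at 37 C; 30 uM ThT fluorescence read after 1 hr.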
HTT aggregate: mutant huntingtin aggregation inhibition | Potency, µM (series often up to 46.1 µM), for the others: at the highest dose activity change, negative = inhibition, hits mostly inhibitors | PC12 HttQ103-GFP aggregates, Acumen cytometry, 40 h | 220,000 tested, 1.1% active; note: % is set by controls: 0 for no effect and ±100 for the full control effect; nearly all actives have a fitted effect of over 60% in size
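PC12 cells with ecdysone-inducible HTT exon1 Q103-GFP, induced by 100 nM tebufenozide, given compounds in a concentration series. GFP aggregates (1–25 um, 6 SD above background) counted in lysates by laser-scanning cytometry, 488 nm excitation.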
Tau fluor counter: counter-screen for tau fibril formation inhibitors; tau K18 P301L (four-repeat tau fragment) Alexa594 fluorescence, heparin fibrillization; Potency, µM (series often up to 57.7 µM), inactives show at the top dose activity change, negative = decrease; 280,000 tested, 0.93% active; note: % is set by controls: 0 for no effect and ±100 for the full control effect; nearly all actives have a fitted effect of over 55% in size
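Human K18 P301L tau (15 uM unlabeled plus 0.24 uM Alexa 594-labeled, final) in 100 mM sodium acetate pH 7 was mixed with compound and 20 uM heparin and incubated 6 hr at 37 C.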
HTT cytoprotect: Huntington cell model cytoprotection by ATP luminescence. 230,000 tested, 0.14% active. Potency, µM (top dose mostly 56.4 µM), inactives show cytoprotection (ATP increase), actives largely listed as activators. PC12 HTT-Q103 induced, cytoprotection, ATP luminescence, 40 h. AID 1471; note: % of control where 0% means no effect; nearly all actives have a fitted effect of over 45% in size
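Quantitative HTS on tebufenozide-induced (100 nM) PC12 cells expressing HTTQ103 exon 1–GFP; compounds tested as a concentration series; survival measured via cellular ATP.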
Tau fibril FP: blocks human tau fibril formation measured by polarization; P10636; 280,000 tested, 0.39% active; AID 1468; K18 P301L tau heparin fibrillization, Alexa594 FP, 6 h; Potency, µM (titrated, usually from 57.7 µM), for the others: top-dose activity, negative = inhibition, most hits filed as inhibitors; note: % is set by controls: 0 for no effect and ±100 for the full control effect; nearly all actives have a fitted effect of over 55% in size
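Compound effects on tau fibrillization are measured by Alexa 594 fluorescence polarization (ex 555, em 632 nm). K18 P301L tau is used at 15 uM with 0.24 uM labeled tracer, and 20 uM heparin induces aggregation over 6 hr at 37 C.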
Numbers without * were called inactive; ? = inconclusive; . = no result given; ! = not confirmed by another sample; [ ] = dose if it differs, or a comment. Calls come from the whole dose curve; as a rule, active = well fitted curve in the direction sought with a large enough effect; inconclusive = small, poorly fitted or top-dose-only effect, or another doubt; inactive = no such curve, though single readings can be large; an effect the other way counts as inactive or inconclusive. Potency is the fitted concentration of half-maximal effect.

SMILES	Tau ThT inhib	HTT aggregate	Tau fluor counter	HTT cytoprotect	Tau fibril FP
COc1cccc(Nc2cc(-c3ccccc3)nc(C)n2)c1	?	.	28µM*[quencher]	.	-9%
O=C(Cc1ccc(Cl)cc1)Nc1ccc(N2CCN(C(=O)c3ccco3)CC2)c(Cl)c1	-20%	10µM*	?	-4%[0.074 µM]	11%
COc1ccc(C(=O)/C=C/c2ccc(N3CCCCC3)c([N+](=O)[O-])c2)cc1	7.9µM*	-12%	?	12%[10 µM]	12%
Cn1ncc2c(Nc3cccc(Cl)c3)nc(Nc3cccc(Cl)c3)nc21	16%	-34%[9.22 µM]	?	16%[10 µM]	8.9µM*
COc1ccccc1CCNC(=O)C(=O)NCC(c1ccco1)S(=O)(=O)c1ccc(F)cc1 (stereo unspecified)	-11%	.	-14%	.	-6%
CCOC(=O)C1=C(C)N=c2s/c(=C/c3ccccc3)c(=O)n2C1c1ccc(OC)c(OC)c1 (stereo unspecified)	-15%	21%	-9%	-5%	1%
CC1(C)C(=O)NC2=C1C(=O)C(=O)c1ccccc12	18µM*	.	-28%	-83%	?
Cc1cc(O)ccc1N/C=C1\CCCC1=O	28µM*	?	-20%	2%[10 µM]	?
CCCOC(=O)c1ccc(Oc2c(-c3ccc(O)cc3O)n[nH]c2C)cc1	-5%	-13%	-9%	-17%	-12%
O=[N+]([O-])c1ccccc1/C=C\C=N\N1CCN(c2ccccc2)CC1	13µM*	?	?	-46%	14%
Cn1ncc2c(Nc3ccc(O)cc3)nc(Cl)nc21	-14%	-1%[9.22 µM]	-17%	12%[10 µM]	14%
CCOc1ccc(NC(=O)C(c2ccccn2)N(C(=O)CCl)c2ccc(OCC)cc2)cc1 (stereo unspecified)	10µM*	-9%	?	-12%[10 µM]	?
Clc1ccc(-c2nnc(CSc3nnc(-c4cccs4)n3Cc3ccccc3)o2)cc1	-10%	?	-15%	.	-2%
Cc1cccc(NC(=O)c2nc[nH]c2C(=O)N[C@@H](Cc2ccccc2)C(=O)OC(C)(C)C)c1	?	-11%[9.22 µM]	?	11%[10 µM]	8.9µM*
COc1cc(CN2CCCCC2)cc2cc(C(=O)O)c(=O)oc12	.	.	.	4%[10 µM]	.
Cc1ccc(N/C=C/c2onc(C)c2[N+](=O)[O-])cc1	0.63µM*	9%[9.22 µM]	-24%	15%[10 µM]	6%
COc1cc(/C=C2\SC(=S)N(CCC(=O)Nc3ccccc3)C2=O)cc(OC)c1OC	4%	-4%[9.22 µM]	0%	-2%[10 µM]	5%
CCN(CC)S(=O)(=O)c1ccc(/C=C/C(=O)Nc2cccc(F)c2)cc1	?	3%	?	11%[10 µM]	35µM*
Cc1cc(-c2ccc(S(=O)(=O)Nc3cc(Cl)ccc3C)s2)on1	-3%	.	-29%	.	?
COc1ccc(C=O)cc1OS(=O)(=O)c1ccc(NC(C)=O)cc1	9%	27%	6%	-8%[10 µM]	12%
CN(C)CCCn1cc(C2=C(c3c[nH]c4ccccc34)C(=O)NC2=O)c2ccccc21	13µM*	.	20µM*[quencher]	-70%	2%
COc1ccc(Cl)cc1NC(=O)C(C)n1nnc2sc3c(c2c1=O)CCCC3 (stereo unspecified)	?	.	-29%	.	-8%
O=C(Nc1cccc2ccccc12)N1CC=C(c2ccccc2)CC1	-21%	7%	-15%	17%[10 µM]	-8%
C/C(CC(=O)Nc1ccc(Cl)c(C(F)(F)F)c1)=N\NC(=O)c1cc2ccccc2cc1O	13µM*	?	16µM*[quencher]	-22%[10 µM]	-5%
CCc1cccc(C)c1NC(=O)Cn1ccn(-c2cccc(OC)c2)c(=O)c1=O	?	.	-11%	.	-1%
SMILES	Tau ThT inhib	HTT aggregate	Tau fluor counter	HTT cytoprotect	Tau fibril FP
COc1ccc(NC(=O)CCc2c(C)nc3c(c2C)c(=O)n(C)c(=O)n3C)c(OC)c1	-17%	.	-13%	.	-4%
COc1ccc(OC)c(NC(=O)c2c(N3CCCC3=O)c3cc(OC)ccc3n2C)c1	-17%	.	-22%	.	9%
CN1C(=O)/C(=C2/C=Cc3ccccc3N2CCCS(=O)(=O)O)SC1=S	25µM*	-12%	-18%	-15%	5%
CCOC(=O)c1sc2ccccc2c1S(=O)(=O)NCc1ccccc1OC	-11%	.	-25%	.	-3%
Cc1cccc(CNC(=O)C2CCN(c3nc4ccc(Cl)cc4[nH]3)CC2)c1	?	.	-30%	.	?
CC(C)(C)NC(=O)C(=O)NNC(=O)c1ccccc1	9%	12%	4%	-15%	2%
CCc1ccc(NC(=O)c2cc(C(C)=O)n3ccccc23)cc1	2%	.	-25%	.	-17%
c1ccc2c(c1)Sc1ccccc1-n1cnnc1-2	-4%	6%	4%	29%[10 µM]	10%
COc1ccc(/C=N/OCC(=O)N=Nc2c(O)[nH]c3ccc(Br)cc23)cc1OC	18µM*	-24%	?	.	?
CCc1c(C)nc2ncnn2c1Nc1ccc(C#N)c(Cl)c1	2%	13µM*	9%	-3%	-4%
CCOc1cccc(-c2cc(=O)[nH][nH]2)c1	3.5µM*	20%	-21%	-4%[0.074 µM]	?
CC(=O)c1ccc(N2CCN(C(=O)c3cn(C)c(=O)c4c3c3ccccc3n4C)CC2)cc1	?	.	-16%	.	-3%
CCOC(=O)c1sc(NC(=O)c2cc(-c3ccc(F)cc3)on2)c(C(=O)OCC)c1C	-3%	.	-6%	.	-4%
CCc1ccc(Nc2ccc(C(N)=O)cc2[N+](=O)[O-])cc1	13µM*	?	?	17%[10 µM]	12%
Cn1c(=O)c2c(ncn2CCO)n(C)c1=O	-10%	4%	-6%	2.5µM*!	1%
CO[C@H]1COC(=O)CCC[C@@H](C)[C@H](OC)COC(=O)[C@H]2CCCN2C(=O)C/C=C\[C@@H]1C	-21%[11.5 µM]	.	-19%[11.6 µM]	-5%[10 µM]	0%[11.6 µM]
CCOC(=O)C(NC(=O)CC)(Nc1ccccc1)C(F)(F)F (stereo unspecified)	?	-10%	-9%	.	-6%
O=C(Nc1ccc(N2CCN(C(=O)c3ccccc3)CC2)c(Cl)c1)c1ccc(Br)o1	?	11µM*	?	-69%	-2%
O=C(N/N=C/c1ccc(-c2cccc([N+](=O)[O-])c2)o1)c1ccccc1O	8.9µM*	-19%	?	.	7%
COc1ccc(CNC(=O)c2ccc3c(c2)N(Cc2cc(C)ccc2C)C(=O)CS3)cc1	-7%	.	-14%	.	-12%
O=C(Nc1cccc(C(=O)OCc2cc(=O)n3c4c(sc3n2)CCCC4)c1)c1cccc(F)c1	?	.	-27%	.	?
O=C(Nc1ccc(Cl)cc1)c1cc2c(-c3ccccc3)nn(-c3ccccc3)c2s1	11%	.	-27%	.	25µM*
C=C(CO)[C@H]1Cc2c(ccc3c(=O)c4c(oc23)COc2cc(OC)c(OC)cc2-4)O1	.	.	.	-12%	.
C/C(=N\Nc1ccc([N+](=O)[O-])cc1)c1ccco1	5µM*	-6%	?	-2%[10 µM]	9%
N=C1/C(=C\c2ccc(OCc3ccccc3)cc2)C(=O)N=C2SC(N3CCCC3)=NN12	4µM*	1%[9.22 µM]	?	16%[10 µM]	-8%
O=C1c2ccccc2-c2onc3c(N4CCN(C5CCCCC5)CC4)cc(NCCO)c1c23	7.1µM*	.	?	.	-11%

High-throughput results (PubChem)
